The source of these data is the antibiotic and cytotoxicity screens of Wong et al. (2023).

The campaign covered roughly 39,000 compounds. About 3,300 (8.5%) were called active. The full list was thinned out, with actives kept by preference.

The subject of this experiment is HepG2. The experiment in a line: cytotoxicity call (relative viability < 0.9). Particulars: 10 µM.
As to `C[C@@H]1CCCCO[C@@H](CN(C)Cc2ccc(Cl)c(Cl)c2)[C@H](C)CN([C@H](C)CO)C(=O)c2cc(NC(=O)Cc3ccccc3)ccc2O1`, the cytotoxicity call was “inactive”. As to `C[C@@H]1CN([C@@H](C)CO)C(=O)CCCn2nncc2CO[C@@H]1CN(C)C(=O)Nc1ccc2c(c1)OCCO2`, the cytotoxicity call was “inactive”. As for `C[C@@H]1CN([C@@H](C)CO)C(=O)c2cccc(NS(=O)(=O)c3cn(C)cn3)c2O[C@@H]1CN(C)S(=O)(=O)c1ccc(F)cc1`, the cytotoxicity call is “inactive”. Regarding `COc1ccccc1CNC(=O)C[C@H]1C[C@@H]2c3cc(NC(=O)NC4CCCC4)ccc3O[C@@H]2[C@H](CO)O1`, the cytotoxicity call was “inactive”. In the case of `C[C@@H]1CN([C@@H](C)CO)C(=O)c2cc(-c3cccnc3)cnc2O[C@@H]1CN(C)Cc1ccc(Oc2ccccc2)cc1`, the cytotoxicity call was “inactive”. On to `C[C@@H]1CN([C@@H](C)CO)C(=O)c2cc(NS(=O)(=O)c3ccc(Cl)cc3)ccc2O[C@@H](C)CCCCO[C@@H]1CN(C)C(=O)Nc1cccc2ccccc12`, for which the cytotoxicity call was “inactive”.

With `C[C@@H]1CN([C@H](C)CO)C(=O)c2cc(NS(=O)(=O)c3ccc(F)cc3)ccc2O[C@H]1CN(C)Cc1ccc(Cl)c(Cl)c1`, the cytotoxicity call is “inactive”. With `C[C@@H]1CCCCO[C@@H](CN(C)Cc2ccc(Cl)c(Cl)c2)[C@H](C)CN([C@H](C)CO)C(=O)c2cc(NS(=O)(=O)c3cccs3)ccc2O1`, the cytotoxicity call was “inactive”. Turning to `CN1C(=O)c2cc(NC(=O)c3ccc(F)c(F)c3)ccc2OC[C@@H]2O[C@@H](CC(=O)N3CCOCC3)CC[C@H]21`, the cytotoxicity call was “inactive”. As to `Cc1noc(C)c1S(=O)(=O)N(C)C[C@H]1Oc2ccc(NS(=O)(=O)c3ccc(F)cc3)cc2CC(=O)N([C@@H](C)CO)C[C@H]1C`, the cytotoxicity call was “inactive”.

In the case of `COc1ccc(S(=O)(=O)Nc2ccc3c(c2)C(=O)N([C@H](C)CO)C[C@H](C)[C@@H](CN(C)Cc2ccc4c(c2)OCO4)OCCCC[C@@H](C)O3)cc1`, the cytotoxicity call is “inactive”. In the case of `COc1ccc(NC(=O)Nc2ccc3c(c2)C(=O)N([C@H](C)CO)C[C@@H](C)[C@@H](CN(C)S(=O)(=O)c2cccs2)OCCCC[C@H](C)O3)cc1`, the cytotoxicity call was “inactive”. Regarding `COC(=O)[C@@H](Cc1ccc(-n2cc(COc3ccccc3/C=C(C)/C=C/C(=O)NO)nn2)cc1)N1CC2=CCCC=C[C@@H]2[C@H]1[C@H](O)Cc1ccccc1`, the cytotoxicity call is “active”. With `Cc1ccc(S(=O)(=O)N2C[C@H](O)COC[C@@H]3O[C@@H](CC(=O)N4CCc5ccccc5C4)CC[C@H]32)cc1`, the cytotoxicity call is “inactive”. With `C[C@H]1CN([C@@H](C)CO)C(=O)Cc2cc(NC(=O)Nc3ccc(F)cc3)ccc2O[C@H]1CN(C)Cc1ccc(C(=O)Nc2ccccc2N)cc1`, the cytotoxicity call was “active”. To `Nc1ccc(-c2ccco2)cc1` belongs “inactive”; to `C[C@@H]1CCCCO[C@H](CN(C)C(=O)Nc2cccc3ccccc23)[C@H](C)CN([C@@H](C)CO)C(=O)c2cc(NC(=O)c3ccccc3)ccc2O1`, “inactive”. Turning to `C[C@@H]1CN([C@H](C)CO)C(=O)c2cc(NC(=O)Cc3ccccc3)ccc2O[C@H]1CN(C)Cc1ccc(C(F)(F)F)cc1`, the cytotoxicity call was “inactive”.
